Platelet DG rel: platelet dense granule release activity; human platelet-rich plasma, SFLLRN dense granule ATP release, luminescence; hit rate 0.22% among 300,000; inhibition, %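 (compounds screened at 7.5 µM in platelet-rich plasma)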;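 active = mean replicate score, as percent of positive control, at or above 50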
Yeast superoxide: lowers age-related superoxide in aged yeast cells; superoxide response (% of plate mean), % at 10 µM; S. cerevisiae aged cells, superoxide DHE fluorescence; hits give low values; hit rate 0.18% among 330,000; AID 2690;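 active = superoxide response under a set limit, about three screen SD below normal, cut at about 65% in these data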;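 also: yeast aged for seven days with compound at 30 °C before DHE staining; 100% = average MFI of all compound-treated wells on the plate with controls excluded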
SKN-1 inh: blocks SKN-1 activity in C. elegans. AID 624304. inhibition, % at 21.8 µM. C. elegans VP596 Pgst-4::GFP/RFP ratio, acrylamide-induced, 24 h. hit rate 0.49% among 360,000;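 active = interference check ratio from 0.5 to 1.5 plus GFP to RFP signal ratio inhibition reaching or exceeding a fixed threshold, cut at about 30% in these data, passing the limit was not always enough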
ABCB6 inh 2: blocks the human ABCB6 transporter; Q9NP58; K562-ABCB6 porphyrin accumulation, flow cytometry, 1 h; hits give low values; fluorescence ratio to DMSO, % at 10 µM; hit rate 0.19% among 360,000;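 active = fluorescence ratio to DMSO below 75%, the collection mean minus 3 SD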;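 also: signal is porphyrin accumulated inside mitochondria; 100% equals median channel fluorescence of DMSO control wells; lower ratio means ABCB6 inhibition with less porphyrin fluorescence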
Target sequence (Q9NP58 whole entry, looked up): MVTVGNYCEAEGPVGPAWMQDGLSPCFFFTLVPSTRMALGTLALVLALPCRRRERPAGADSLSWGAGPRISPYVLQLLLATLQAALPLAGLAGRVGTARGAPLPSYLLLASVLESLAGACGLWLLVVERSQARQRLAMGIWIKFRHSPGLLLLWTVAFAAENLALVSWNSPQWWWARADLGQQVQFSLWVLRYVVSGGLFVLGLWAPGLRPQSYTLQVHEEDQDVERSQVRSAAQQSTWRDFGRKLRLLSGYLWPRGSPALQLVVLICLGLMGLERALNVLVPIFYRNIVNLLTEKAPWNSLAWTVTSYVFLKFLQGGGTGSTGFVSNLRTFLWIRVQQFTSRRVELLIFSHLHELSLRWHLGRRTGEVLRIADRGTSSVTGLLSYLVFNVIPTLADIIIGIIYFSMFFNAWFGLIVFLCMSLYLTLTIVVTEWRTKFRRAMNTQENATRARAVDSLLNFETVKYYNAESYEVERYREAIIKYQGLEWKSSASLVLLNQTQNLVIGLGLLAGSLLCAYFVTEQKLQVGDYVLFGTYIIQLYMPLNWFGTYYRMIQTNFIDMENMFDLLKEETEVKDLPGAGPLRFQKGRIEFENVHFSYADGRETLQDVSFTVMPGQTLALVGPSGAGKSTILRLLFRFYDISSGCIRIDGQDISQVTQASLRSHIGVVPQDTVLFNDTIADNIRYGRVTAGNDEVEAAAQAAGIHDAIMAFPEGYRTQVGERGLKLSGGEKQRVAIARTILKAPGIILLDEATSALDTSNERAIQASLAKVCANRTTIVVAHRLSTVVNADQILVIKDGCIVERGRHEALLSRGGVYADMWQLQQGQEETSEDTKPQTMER
VLA-4 inh: inhibition in a human VLA-4 binding assay; inhibition, % (about 7 µM as worked out from the volumes in the protocol); AID 2557; hit rate 0.2% among 330,000; VLA-4 expressing cells, ligand binding flow cytometry; P13612; in the data active = inhibition above about 50%
Starred values were filed as active, the others as inactive. An excerpt weighted towards active compounds, which were near 1.2% of everything screened.

O=C(CN1C(=O)c2ccccc2C1=O)C(O)CN1C(=O)c2ccccc2C1=O (stereo unspecified) was read as SKN-1 inh 7 and ABCB6 inh 2 98.
`CN(C)C(CNC(=O)c1cccc(S(=O)(=O)N2CCN(c3ccc(F)cc3)CC2)c1)c1ccccc1` (stereo unspecified) gave SKN-1 inh 46* and ABCB6 inh 2 96.
For Cc1c(C(=O)OCC(=O)NCCc2ccc(S(N)(=O)=O)cc2)oc2ccccc12 the results were Yeast superoxide 80, SKN-1 inh -7, ABCB6 inh 2 91 and VLA-4 inh 6.
CCOC(=O)C1=CCC(c2cccc(C)c2)N(S(=O)(=O)c2ccc(C)cc2)C1 (stereo unspecified) was read as SKN-1 inh 8 and ABCB6 inh 2 95.
Screening CSCC[C@H](N)C(=O)N1CCC(C(=O)N[C@@H](Cc2c[nH]c3ccccc23)C(=O)O)CC1 returned Platelet DG rel -3, Yeast superoxide 84, SKN-1 inh 36*, ABCB6 inh 2 101 and VLA-4 inh 9.
Cc1cc(/C=C2/NC(=S)NC2=O)c(C)n1-c1cccnc1 was read as Platelet DG rel 6, Yeast superoxide 98, SKN-1 inh 20, ABCB6 inh 2 106 and VLA-4 inh -173.
CCOC(=O)C1=C(CSc2nc(-c3ccccc3)ccc2C#N)OC(N)=C(C#N)C1c1ccc(OC)cc1 (stereo unspecified) was read as Platelet DG rel 6, Yeast superoxide 97, SKN-1 inh 43*, ABCB6 inh 2 430 and VLA-4 inh -272.
Cc1ccc(NC(=O)CSCC(=O)Nc2ccccc2C(=O)N2CCCCC2)cc1 was read as Platelet DG rel 1, Yeast superoxide 102, SKN-1 inh 46*, ABCB6 inh 2 94 and VLA-4 inh -4.
`Cc1c(Nc2cc(Cl)c3nonc3c2[N+](=O)[O-])c(=O)n(-c2ccccc2)n1C` gave SKN-1 inh 5 and ABCB6 inh 2 38*.
For OCCNc1ncnc2ccc(Br)cc12 the results were Platelet DG rel 0, Yeast superoxide 93, SKN-1 inh -21, ABCB6 inh 2 70* and VLA-4 inh 12.
For Brc1ccc(-c2nc(-c3ccncc3)no2)o1 the results were Platelet DG rel -3, Yeast superoxide 87, SKN-1 inh 49*, ABCB6 inh 2 78 and VLA-4 inh 0.
`COc1ccc(Br)cc1CN(C)CC(O)COc1ccc(Br)cc1` (stereo unspecified) gave Platelet DG rel 0, Yeast superoxide 80, SKN-1 inh 35*, ABCB6 inh 2 98 and VLA-4 inh 0.
Screening O=C(CN1C(=O)c2cccc3cccc(c23)C1=O)N1CCCCCC1 returned Platelet DG rel 5, Yeast superoxide 107, SKN-1 inh -18, ABCB6 inh 2 63* and VLA-4 inh 7.
`COc1cc2c(cc1OC)[C@@H](NC(=O)CCc1ccccc1)[C@H](OCc1ccccc1)C2` gave Yeast superoxide 117, SKN-1 inh 35* and ABCB6 inh 2 101.
`Cc1ccc([C@H]2C(C(=O)O)=CCN2S(=O)(=O)c2ccc(C)cc2)cc1` gave SKN-1 inh -4.
CC(C)Cn1c(N)cc(=O)n(C)c1=O was read as Platelet DG rel -3, Yeast superoxide 89, SKN-1 inh 3, ABCB6 inh 2 104 and VLA-4 inh 61*.
For COC(=O)[C@]12CCCCC=C1N(CCc1ccc(OC)c(OC)c1)C(=O)[C@H](CC(=O)NCc1cccc(C(F)(F)F)c1)C2 the results were SKN-1 inh 4.
CCCS(=O)(=O)NC(=O)C1(C)CCN(C(=O)c2ccc(C#N)cc2)C1 (stereo unspecified) was read as SKN-1 inh 8 and ABCB6 inh 2 96.
Screening CCN(CC)c1ccc(/C=N/NC(=O)c2ccoc2C)cc1 returned Platelet DG rel 67*, Yeast superoxide 114, SKN-1 inh 15, ABCB6 inh 2 97 and VLA-4 inh 9.
For COC(=O)[C@@]12C[C@@H](CC(=O)N3CCC(c4ccccc4)CC3)C(=O)N(Cc3ccc4c(c3)OCO4)C1=CCC(C)(C)C2 the results were SKN-1 inh 9.
`CCSc1nc(O)cc(=O)[nH]1` gave Platelet DG rel 1, Yeast superoxide 97, SKN-1 inh -13, ABCB6 inh 2 98 and VLA-4 inh 4.
Screening Brc1ccc(-c2noc(-c3ccccn3)n2)o1 returned Platelet DG rel 10, Yeast superoxide 105, SKN-1 inh 66*, ABCB6 inh 2 103 and VLA-4 inh 19.
CCOC(=O)C1(C)CCN1C(=O)c1ccc(SC(F)(F)F)cc1 (stereo unspecified) was read as SKN-1 inh -3 and ABCB6 inh 2 93.
N/C(=N\N=C/c1ccc(F)cc1)N/N=C\c1ccc(F)cc1 was read as Platelet DG rel -5, Yeast superoxide 94, SKN-1 inh 51*, ABCB6 inh 2 102 and VLA-4 inh -4.
Screening COc1ccc(NC(=O)CSCC(=O)Nc2ccccc2C(=O)N2CCCCC2)cc1 returned Yeast superoxide 98, SKN-1 inh -8, ABCB6 inh 2 92 and VLA-4 inh 11.
For COC(=O)c1[nH]c(C)c(/C(O)=C2\C(=O)C(=O)N(CCCN3CCOCC3)C2c2ccccn2)c1C (stereo unspecified) the results were Platelet DG rel 2, Yeast superoxide 100, SKN-1 inh 38*, ABCB6 inh 2 98 and VLA-4 inh -9.
For COc1ccc(NC(=O)CN2CCN(c3ccc(F)cc3)CC2)cc1Cl the results were Platelet DG rel 1, Yeast superoxide 115, SKN-1 inh 8, ABCB6 inh 2 101 and VLA-4 inh 0.
Screening Cc1ccc(S(=O)(=O)C[C@@H]2OC[C@H](C(C)C)N2S(=O)(=O)c2ccc(C)cc2)cc1 returned SKN-1 inh -7.
For O=C(NC(c1ccccc1)c1cnccn1)C1CCN(CCOc2ccc(Cl)cc2Cl)CC1 (stereo unspecified) the results were SKN-1 inh 20 and ABCB6 inh 2 100.
For Clc1ccc(-c2cc(CSc3cccc(Cl)c3)on2)cc1 the results were Platelet DG rel 8, Yeast superoxide 85, SKN-1 inh 60*, ABCB6 inh 2 94 and VLA-4 inh -6.
`Cc1ccc(-c2nc3ccccc3[nH]2)s1` gave Platelet DG rel 59*, Yeast superoxide 84, SKN-1 inh 23, ABCB6 inh 2 96 and VLA-4 inh -5.
Screening N/C(=N\N=C/c1ccc(Br)cc1)N/N=C\c1ccc(Br)cc1 returned Platelet DG rel 1, Yeast superoxide 98, SKN-1 inh 26, ABCB6 inh 2 94 and VLA-4 inh 12.
`COc1ccccc1CNC(=O)C[C@H]1CC[C@@H]2[C@H](COC[C@H](O)CN2Cc2ccc3c(c2)OCO3)O1` gave SKN-1 inh -2.
Screening COc1ccc(OCCN2CCC(C(=O)NC(c3ccc(F)cc3)c3ncccc3C)CC2)cc1 (stereo unspecified) returned SKN-1 inh 11 and ABCB6 inh 2 99.
